According to PubChem BioAssay (NCATS):
Inconclusive results are not listed. Where a call stands in place of a potency, no number is given. Activity calls are given as the source filed them. Calls follow the shape of the dose curve; as a rule, active = well fitted inhibition curve with a large enough effect; inconclusive = small, poorly fitted or top-dose-only effect; inactive = no such curve, though single readings can be large or run the other way. Where a SMILES comes first, the peptide text is derived from it.

experiment: P-glycoprotein substrates identified in KB-3-1 adenocarcinoma cell line, qHTS therapeutic library screen (AID 1346986); conditions: KB-3-1 parental cells viability, CellTiter-Glo, 72 h; series mostly up to 44.5 µM; also: nearly all actives have a fitted effect of over 60% in size
Method in brief: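 Using luminescence to quantify ATP, parental and P-gp-overexpressing KB cells were compared after 72 h compound titration. KB-8-5-11 was also run with the P-gp inhibitor tariquidar.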

Row | Structure (SMILES) | Potency | outcome
1 | CC(C)(O)C1CC=C(C(=O)OCC2OC(Oc3c(O)cc(C(=O)O)cc3O)C(O)C(O)C2O)CC1 (stereo not given) | inactive | –
2 | C[C@@H](O)[C@H](N)C(=O)N1CCC[C@H]1C(=O)N1CCC[C@H]1C(=O)N[C@H](C(N)=O)[C@@H](C)O (H-TPPT-NH2) | – | inactive [at 9.29 µM]
3 | CC(=O)OC[C@]1(O)[C@H]2[C@H](OC(=O)CC(C)C)OC=C(CO[C@@H]3O[C@H](CO)[C@@H](O)[C@H](O)[C@H]3O)[C@H]2C[C@@H]1O | inactive | –
4 | CC1=CC(=O)CC(C)(CO[C@@H]2O[C@H](CO)[C@@H](O)[C@H](O)[C@H]2O)C1(O)/C=C/C(C)=C/C(=O)O (stereo not given in full) | inactive | –
5 | CC1(C)CC2C(C1)C1(C)CCC13OC3(CO)C2O (stereo not given) | inactive | –
6 | Nc1ncnc2c1ncn2[C@H]1CCCO1 | inactive | –
7 | CC(C)(C)NCC(O)COc1cccc2c1CCCC2=O (stereo not given) | inactive | –
8 | C=C(C)[C@H]1C[C@@H](O)C(=C)CC[C@@H](O)C(=C)[C@@H](O)C1 | inactive | –
9 | CC(=O)NCCCCn1c2c(c3ccccc31)C(=O)NCC2 | inactive | –
10 | N[C@H]1C[C@H]1c1ccc(-c2cccc(O)c2)cc1 | inactive | –
11 | C[C@@H]1O[C@@H](OC[C@H]2O[C@@H](OCCc3ccccc3)[C@H](O)[C@@H](O)[C@@H]2O)[C@H](O)[C@H](O)[C@H]1O | inactive | –
12 | OC[C@H]1O[C@@H](Oc2cc(O)cc(/C=C/c3ccc(O)cc3)c2)[C@H](O)[C@@H](O)[C@@H]1O | inactive | –
13 | C=C1CC2(C(=O)O)CC1CCC2C1(C)CCCC2(C)C(=O)OC(O)C21 (stereo not given) | inactive | –
14 | CC1(CO)CC[C@]2(C(=O)O[C@@H]3O[C@H](CO)[C@@H](O)[C@H](O)[C@H]3O)CC[C@]3(C)C(=CCC4[C@@]5(C)CC[C@H](O[C@@H]6O[C@H](C(=O)O)[C@@H](O)[C@H](O)[C@H]6O)C(C)(C)C5CC[C@]43C)C2C1 (stereo not given in full) | – | inactive [at 9.29 µM]
15 | C[C@@H]1O[C@@H](O[C@H]2[C@H](OC(=O)[C@]34CCC(C)(C)C[C@H]3C3=CCC5[C@@]6(C)C[C@H](O)[C@H](O[C@@H]7O[C@H](CO)[C@@H](O[C@@H]8O[C@H](CO)[C@@H](O)[C@H](O)[C@H]8O)[C@H](O)[C@H]7O)[C@@](C)(CO)C6[C@H](O)C[C@@]5(C)[C@]3(C)C[C@H]4O)OC[C@H](O)[C@@H]2O)[C@H](O)[C@H](O)[C@H]1O[C@@H]1OC[C@@H](O)[C@H](O[C@@H]2OC[C@](O)(CO)[C@H]2O)[C@H]1O (stereo not given in full) | – | inactive [at 9.29 µM]
16 | COC(=O)C1=COC(OC2OC(CO)C(O)C(O)C2O)C2C1CC(OC(=O)C(O)CC(=O)O)C2C (stereo not given) | inactive | –
17 | CO[C@@H]1CC[C@H](OC[C@]2(COC(=O)c3ccc(C)[nH]3)[C@H](OC(C)=O)CC[C@@]3(C)[C@@H]4CC=C(C)[C@@H](C5=C(O)C(=O)OC5O)[C@]4(C)CC[C@@H]32)O[C@H]1C (stereo not given in full) | inactive | –
18 | COc1ccc2c(c1)OC[C@]1(O)c3cc4c(cc3O[C@H]21)OCO4 | inactive | –
19 | O=C(/C=C/c1ccc(O)cc1)OCC1=C[C@@H](O)[C@@H]2C=CO[C@@H](O[C@@H]3O[C@H](CO)[C@@H](O)[C@H](O)[C@H]3O)[C@H]12 | inactive | –
20 | COc1ccc2c(c1O)OC[C@H]1c3ccc(O)cc3O[C@@H]21 | inactive | –

Row | Structure (SMILES) | Potency | outcome
21 | CC(C)=CCCC1(C)Oc2cc3c(c4c2C2C(O4)C(C)(O)CCC21)CN(C(CCC(=O)O)C(=O)O)C3=O (stereo not given) | inactive | –
22 | CC1=C2C3OC(=O)C(C)C3(O)CCC2(C)CCC1=O (stereo not given) | inactive | –
23 | NC1CCC(N[C@@H]2C[C@H]2c2ccccc2)CC1 (stereo not given in full) | inactive | –
24 | CCOc1nc2cccc(C(=O)OCc3oc(=O)oc3C)c2n1Cc1ccc(-c2ccccc2-c2noc(O)n2)cc1 | inactive | –
25 | COC(=O)CC1(O)C(=O)Nc2ccccc21 (stereo not given) | inactive | –
26 | COc1cc(C(C)=O)ccc1O[C@@H]1O[C@H](CO[C@@H]2O[C@@H](C)[C@H](O)[C@@H](O)[C@H]2O)[C@@H](O)[C@H](O)[C@H]1O | inactive | –
27 | O=C(O)c1ccc(CCCc2ccc(OCCc3ccc(F)cc3)cc2)o1 | inactive | –
28 | CC(=O)[C@@H]1CC[C@]2(C(=O)O)CC[C@]3(C)C(CCC4[C@@]5(C)CC[C@H](O)C(C)(C)C5CC[C@]43C)C12 (stereo not given in full) | inactive | –
29 | CC(C)CC(=O)n1cc(C(N)=O)c(=O)cc1C(O)c1ccccc1 (stereo not given) | inactive | –
30 | COC(=O)C1=CO[C@@H](O[C@@H]2O[C@H](CO)[C@@H](O)[C@H](O)[C@H]2O)[C@@H]2[C@@H](C)[C@@H](O)C[C@H]12 | inactive | –
31 | CC1(C)C(=O)C(C)(C)c2cc(C(=O)Nc3ccc(C(=O)O)cc3)ccc21 | inactive | –
32 | CC1CC(O)CC(C)(C)C1(O)CCO (stereo not given) | inactive | –
33 | CC1(CO)CC[C@]2(C(=O)O[C@@H]3O[C@H](CO)[C@@H](O)[C@H](O)[C@H]3O)CC[C@]3(C)C(=CCC4[C@@]5(C)C[C@H](O)[C@H](O[C@@H]6OC[C@@H](O)[C@H](O)[C@H]6O)[C@@](C)(CO)C5CC[C@]43C)C2C1 (stereo not given in full) | – | inactive [at 9.29 µM]
34 | C/C(=C\CO)CC/C=C(\C)C(=O)O[C@H]1[C@H](OC2OC=C(C(=O)O)C3CCC(C)(O)C23)O[C@H](CO)[C@@H](O)[C@@H]1O (stereo not given in full) | inactive | –
35 | CC(C)c1nc(N(C)S(C)(=O)=O)nc(-c2ccc(F)cc2)c1/C=C/[C@@H](O)C[C@@H](O)CC(=O)O | inactive | –
36 | CC12CCC3C(C)(C)C(O)CCC3(C)C1Cc1c(oc(C(=O)O)cc1=O)O2 (stereo not given) | inactive | –
37 | C[C@@H]1CC[C@]2(C(=O)O)CC[C@]3(C(=O)O)C(=CCC4[C@@]5(C)CC[C@H](O[C@@H]6O[C@@H](C)[C@H](O[C@@H]7O[C@H](CO)[C@@H](O)[C@H](O)[C@H]7O)[C@@H](O)[C@H]6O)C(C)(C)C5CC[C@]43C)C2[C@H]1C (stereo not given in full) | inactive | –
38 | CC(C)C1=CC2=CCC3[C@](C)(CCC[C@@]3(C)C(=O)O)C2CC1O (stereo not given in full) | inactive | –
39 | CC1=CC(=O)C2C(C)(C)CC(O)CC2(C)C1CO (stereo not given) | inactive | –
40 | C=C1CC23CC1(O)CCC2C1=CC2OC(=O)C(C)(C2O)C1C3C(=O)O (stereo not given) | inactive | –
